C_diff_HTS = inhibitors of Clostridium difficile growth; Clostridium difficile clinical isolate growth, OD600, 24 h; active compounds read low; growth activity, negative = inhibition, % at 16 µg/mL (by protocol); 86,000 compounds, 0.25% hits; AID 1259249;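 active = mean growth activity at or below -80% and every replicate also at or below -80%; inconclusive = mean at or below -80% but some replicate above -80%; inactive = mean growth activity above -80%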;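 also: 0% = DMSO wells and -100% = levofloxacin 16 µg/mL wells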
Pf_Dd2_inh = inhibitors of Plasmodium falciparum Dd2 growth. P. falciparum Dd2 growth, SYBR Green, 72 h; active compounds read low. activity change, % at 10 µM. 94,000 compounds, 2.3% hits; in the data active = activity change below about -80%; inconclusive = no clear call, values can overlap the other calls
T_cruzi_growth-1 = blocks T. cruzi growth in NIH3T3 culture; T. cruzi beta-gal in NIH3T3, GalScreen luminescence, 90 h; inhibition, % at 8.34 µM; 77,000 compounds, 5.9% hits; AID 624255;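 active = mean inhibition above about 93%, with at least 55% of replicates each passing it, limit read from the data, passing the limit was not always enough; inconclusive = only one of those two conditions holds; inactive = neither condition holds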
T_cruzi_growth-2 = Trypanosoma cruzi proliferation inhibition | 5,600 compounds, 72% hits | inhibition, % at 8.35 µM | T. cruzi beta-gal in NIH3T3, GalScreen luminescence, 90 h | shares compounds with T_cruzi_growth-1 | AID 651739;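 active = mean replicate inhibition above about 95% and at least 55% of replicates individually reaching it, limit read from the data; inconclusive = only one of the two criteria is met; inactive = neither criterion is met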
T_cruzi_growth-3 = inhibitors of T. cruzi proliferation | shares compounds with T_cruzi_growth-1 | T. cruzi beta-gal in NIH3T3, GalScreen luminescence, 90 h | inhibition, % at 2.09 µM | 5,600 compounds, 21% hits;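 active = mean inhibition above about 95%, with at least 55% of replicates also reaching it, limit read from the data; inconclusive = meets just one of the two conditions; inactive = meets neither condition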;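 also: plate controls were neutral control median for no effect and positive control median for full effect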
NIH3T3_tox = kills mouse NIH/3T3 fibroblasts | NIH/3T3 viability, CellTiter-Glo ATP luminescence, 90 h | shares compounds with T_cruzi_growth-1 | 5,600 compounds, 14% hits | AID 651742 | cytotoxicity (signal decrease), % at 8.35 µM;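 active = mean signal decrease across replicates above about 35% based on untreated-well scatter, with enough replicates individually passing, limit read from the data; inconclusive = no rule stated though some were filed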;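 also: 0% = median of neutral control wells and 100% = median of positive control wells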
NIH3T3_tox_2 = NIH/3T3 (mouse) viability loss. shares compounds with T_cruzi_growth-1. NIH/3T3 viability, CellTiter-Glo ATP luminescence, 90 h. inhibition, % at 24.9 µM. 5,600 compounds, 56% hits. AID 651744;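 active = mean loss of cell viability signal at or above a set limit, and enough replicates individually reaching it; inconclusive = meets only the mean limit or only the replicate share; inactive = meets neither condition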;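 also: 0% = median of neutral control wells and 100% = median of positive control wells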
* marks the source's active call; other numbers are inactive results; ? = inconclusive; . = no result given; ! = not confirmed by another sample. In the library only some 6.8% were active in any assay of this set; here they are far more common.

SMILES C_diff_HTS Pf_Dd2_inh T_cruzi_growth-1 T_cruzi_growth-2 T_cruzi_growth-3 NIH3T3_tox NIH3T3_tox_2
O=C(C[C@H]1CC[C@@H]2[C@H](COC[C@@H](O)CN2Cc2ccccc2)O1)N[C@@H]1CCN(Cc2ccccc2)C1 4 -32 81 . . . .
C[C@@H]1CN([C@@H](C)CO)C(=O)c2cccc(NC(=O)c3ccncc3)c2O[C@@H]1CN(C)Cc1ccc2c(c1)OCO2 1 -5 68 . . . .
COc1cccc(NC(=O)N[C@H]2C=C[C@@H](CC(=O)Nc3ccccc3)O[C@@H]2CO)c1 -3 -5 . . . . .
COc1ccccc1C#Cc1ccc2c(c1)O[C@@H](CN(C)Cc1ccccc1)[C@H](C)CN([C@@H](C)CO)S2(=O)=O 14 -66 119* 87 112* 45* 42*
C/C=C/c1cnc2c(c1)C(=O)N([C@@H](C)CO)C[C@H](C)[C@@H](CN(C)S(=O)(=O)c1ccccc1)O2 -3 -46 76 . . . .
C[C@H]1CN([C@@H](C)CO)C(=O)c2cc(NS(=O)(=O)c3ccccc3)ccc2O[C@@H]1CN(C)Cc1ccc(C(F)(F)F)cc1 -2 16 104* 70 64 24 39*
Cc1ccc(S(=O)(=O)Nc2ccc3c(c2)CC(=O)N([C@H](C)CO)C[C@@H](C)[C@@H](CN(C)S(=O)(=O)c2cccs2)O3)cc1 -1 0 72 . . . .
C[C@@H]1CN([C@@H](C)CO)S(=O)(=O)c2ccc(C#CCC3CCCC3)cc2O[C@@H]1CN(C)C(=O)CN(C)C 5 -64 98 . . . .
C[C@@H]1CN([C@H](C)CO)C(=O)c2cc(C3=CCCCC3)cnc2O[C@H]1CN(C)Cc1ccccc1C(=O)O 1 0 -44 . . . .
CC(=O)N(C)C[C@@H]1Oc2ncc(-c3cccnc3)cc2C(=O)N([C@H](C)CO)C[C@H]1C 3 54 25 . . . .
CC(C)NC(=O)N1C[C@H]2[C@@H](c3ccccc31)[C@@H](CO)N2C(=O)Nc1cccc(F)c1 -6 3 9 . . . .
C[C@H](CO)N1C[C@H](C)[C@@H](CN(C)C)Oc2c(NC(=O)c3cnccn3)cccc2C1=O -3 20 . . . . .
Cc1ccc(S(=O)(=O)Nc2ccc3c(c2)C(=O)N([C@H](C)CO)C[C@@H](C)[C@@H](CN(C)CC2CCCCC2)OCCCC[C@@H](C)O3)cc1 9 -65 ? 100* 101* 46* 104*
O=C(C1CCOCC1)N1CC(=O)N2[C@@H](CO)[C@H](c3ccc(C#CC4CC4)cc3)[C@@H]2C1 25 10 . . . . .
COc1ccc(-c2cnc3c(c2)C(=O)N([C@H](C)CO)C[C@@H](C)[C@@H](CN(C)S(=O)(=O)c2ccc(OC)cc2)O3)cc1 . -21 69 . . . .
C[C@H]1CN([C@@H](C)CO)S(=O)(=O)c2ccc(-c3cccc(F)c3)cc2O[C@H]1CN(C)S(=O)(=O)c1ccccc1 -4 -63 119* 99* 106* 42* 62*
C[C@@H]1CN([C@H](C)CO)C(=O)c2cc(NC(=O)C3CCCCC3)ccc2O[C@@H](C)CCCCO[C@@H]1CN(C)Cc1ccc(C(=O)O)cc1 -6 3 -7 . . . .
CCCNC(=O)N1C[C@H](C)[C@@H](OC)CN(C)C(=O)c2ccc(NC(=O)C3CCC3)cc2OC[C@@H]1C 7 7 . . . . .
C[C@@H]1CCCCO[C@@H](CN(C)CC2CCCCC2)[C@@H](C)CN([C@H](C)CO)C(=O)c2cc(NC(=O)Nc3ccccc3)ccc2O1 9 -65 103* 105* 97* 13 57*
COc1ccc(C#Cc2ccc3c(c2)[C@H]2[C@H](CCN2C(=O)CN2CCOCC2)[C@H](CO)N3C)cc1 -7 -56 99* 111* 59 8 27*
C[C@@H]1CCCCO[C@H](CN(C)C(=O)NC2CCCCC2)[C@@H](C)CN([C@H](C)CO)C(=O)c2cc(NC(=O)Nc3ccc4c(c3)OCO4)ccc2O1 3 -16 15 . . . .
O=S(=O)(N[C@@H]1CC[C@H](CCn2cc(-c3ccccn3)nn2)O[C@H]1CO)c1cccc(Cl)c1 . -62 -20 . . . .
CO[C@H]1CN(C)C(=O)c2cc(NC(=O)c3ccccc3F)ccc2OC[C@@H](C)N(CC2CCOCC2)C[C@@H]1C . -8 -2 . . . .
C[C@H](CO)N1C[C@H](C)[C@H](CN(C)C(=O)c2ccncc2)OCCCC[C@H](C)Oc2ccc(NS(=O)(=O)c3ccccc3)cc2C1=O . -9 -20 . . . .
CC(C)CC#Cc1cnc2c(c1)C(=O)N([C@@H](C)CO)C[C@H](C)[C@@H](CN(C)C(=O)CN1CCOCC1)O2 5 20 12 . . . .
SMILES C_diff_HTS Pf_Dd2_inh T_cruzi_growth-1 T_cruzi_growth-2 T_cruzi_growth-3 NIH3T3_tox NIH3T3_tox_2
CC(C)CC#Cc1ccc2c(c1)O[C@H](CN(C)C(=O)c1ccccc1F)[C@@H](C)CN([C@H](C)CO)S2(=O)=O 12 -82* 88* 103* 58 -14 97*
C[C@H]1CN([C@@H](C)CO)S(=O)(=O)c2ccc(/C=C/c3ccccc3)cc2O[C@H]1CN(C)C(=O)Nc1ccc(F)cc1 -2 15 11 . . . .
CO[C@H]1CN(C)C(=O)c2ccc(NS(=O)(=O)c3ccc(C)cc3)cc2OC[C@@H](C)N(C(=O)NC(C)C)C[C@@H]1C . . -48 . . . .
CO[C@H]1CN(C)C(=O)c2ccc(NS(=O)(=O)c3ccc(C)cc3)cc2OC[C@@H](C)N(Cc2nccs2)C[C@@H]1C . 1 1 . . . .
C/C=C/c1ccc([C@@H]2[C@@H](CO)N[C@@H]2CN(CC)C(=O)c2ccccn2)cc1 -6 -18 100* 28 3 -12 11
C[C@@H]1CN([C@H](C)CO)C(=O)c2cc(NS(C)(=O)=O)ccc2O[C@@H](C)CCCCO[C@H]1CN(C)C(=O)Nc1ccc(C(F)(F)F)cc1 6 -20 -1 . . . .
C[C@H]1CCCCO[C@@H](CN(C)S(=O)(=O)c2ccccc2)[C@@H](C)CN([C@@H](C)CO)C(=O)c2cc(N(C)C)ccc2O1 -6 -60 107* 69 14 19 17
C[C@H](CO)N1C[C@H](C)[C@H](CN(C)Cc2ccc(C(F)(F)F)cc2)Oc2ccc(NC(=O)NC3CCCCC3)cc2C1=O . 20 105 . . . .
O=S(=O)(c1ccccc1F)N1CC[C@@H]2[C@H](CO)Nc3ccc(-c4ccc(F)cc4)cc3[C@@H]21 -14 -12 ? 90 84 12 105*
O=C(Nc1cc(F)ccc1F)N1CCCCN2[C@@H](CO)[C@H](c3ccc(-c4cncnc4)cc3)[C@@H]2C1 -4 6 98* 69 18 24 11
CC(C)Cc1ccc(CN2CC[C@@H](NS(=O)(=O)c3ccccc3)C2)cc1 -3 . . . . . .

High-throughput results (PubChem BioAssay)
